Records with an inconclusive call do not appear. Entries that show only a call come without a potency. A number with no mark means an inactive call. Activity calls are given as the source filed them. The call rests on the fitted dose curve; in most records, active means well fitted inhibition curve with a large enough effect; inconclusive means small, poorly fitted or top-dose-only effect; inactive means flat fitted curve, though single readings scatter.
Legend:
[1] = qHTS profiling for inhibitors of Plasmodium falciparum proliferation (AID 504749); further: nearly all actives have a fitted effect of over 60% in size; details: P. falciparum in erythrocytes, SYBR Green DNA, 72 h
In short: (§1)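 Quantitative HTS: compounds pinned into medium, infected erythrocytes added (0.3% parasitemia, 2.5% hematocrit), 72 h culture at 37 C under 5% CO2. Saponin/Triton lysis with SYBR Green I, overnight RT, then fluorescence read.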

3D7 = experiment: as above; details: P. falciparum in erythrocytes, SYBR Green DNA, 72 h; series mostly up to 28.7 µM
In short: as §1

7G8 = experiment: as above; details: P. falciparum in erythrocytes, SYBR Green DNA, 72 h; series mostly up to 28.7 µM
In short: as §1

AA1029 = experiment: as above; details: P. falciparum in erythrocytes, SYBR Green DNA, 72 h; series mostly up to 28.7 µM
In short: as §1

AS120 = experiment: as above; details: P. falciparum in erythrocytes, SYBR Green DNA, 72 h; series mostly up to 28.7 µM
In short: as §1

ATS189 = experiment: as above; details: P. falciparum in erythrocytes, SYBR Green DNA, 72 h; series mostly up to 28.7 µM
In short: as §1

ATS95 = experiment: as above; details: P. falciparum in erythrocytes, SYBR Green DNA, 72 h; series mostly up to 28.7 µM
In short: as §1

C2A = experiment: as above; details: P. falciparum in erythrocytes, SYBR Green DNA, 72 h; series mostly up to 28.7 µM
In short: as §1

CP185 = experiment: as above; details: P. falciparum in erythrocytes, SYBR Green DNA, 72 h; series mostly up to 28.7 µM
In short: as §1

CP191 = experiment: as above; details: P. falciparum in erythrocytes, SYBR Green DNA, 72 h; series mostly up to 28.7 µM
In short: as §1

CP192 = experiment: as above; details: P. falciparum in erythrocytes, SYBR Green DNA, 72 h; series mostly up to 28.7 µM
In short: as §1

CP194 = experiment: as above; details: P. falciparum in erythrocytes, SYBR Green DNA, 72 h; series mostly up to 28.7 µM
In short: as §1

CP201 = experiment: as above; details: P. falciparum in erythrocytes, SYBR Green DNA, 72 h; series mostly up to 28.7 µM
In short: as §1

CP211 = experiment: as above; details: P. falciparum in erythrocytes, SYBR Green DNA, 72 h; series mostly up to 28.7 µM
In short: as §1

CP215 = experiment: as above; details: P. falciparum in erythrocytes, SYBR Green DNA, 72 h; series mostly up to 28.7 µM
In short: as §1

CP217 = experiment: as above; details: P. falciparum in erythrocytes, SYBR Green DNA, 72 h; series mostly up to 28.7 µM
In short: as §1

CP237 = experiment: as above; details: P. falciparum in erythrocytes, SYBR Green DNA, 72 h; series mostly up to 28.7 µM
In short: as §1

CP238 = experiment: as above; details: P. falciparum in erythrocytes, SYBR Green DNA, 72 h; series mostly up to 28.7 µM
In short: as §1

CP247 = experiment: as above; details: P. falciparum in erythrocytes, SYBR Green DNA, 72 h; series mostly up to 28.7 µM
In short: as §1

CP203 = experiment: as above; details: P. falciparum in erythrocytes, SYBR Green DNA, 72 h; series mostly up to 28.7 µM
In short: as §1

[2] = at 28.7 µM (top of the series), parasite line A
[3] = at 28.7 µM (top of the series), parasite line B
[4] = at 12.8 µM (top of the series), parasite line A
[5] = at 12.8 µM (top of the series), parasite line B
Potency means the concentration at half of the fitted maximal effect.

## CC1=CCC2CC1C2(C)C (stereo not given)
[1]; [2]
  activity, negative = inhibition: 10.5%
[1]; [3]
  activity, negative = inhibition: 12.9%
3D7
  Potency: inactive
7G8
  Potency: inactive
AA1029
  Potency: inactive
AS120
  Potency: inactive
ATS189
  Potency: inactive
ATS95
  Potency: inactive
C2A
  Potency: inactive
CP185
  Potency: inactive
CP191
  Potency: inactive
CP192
  Potency: inactive
CP194
  Potency: inactive
CP201
  Potency: inactive
CP211
  Potency: inactive
CP215
  Potency: inactive
CP217
  Potency: inactive
CP237
  Potency: inactive
CP238
  Potency: inactive
CP247
  Potency: inactive

## CN1C(=O)OC(C)(C)C1=O
[1]; [4]
  activity, negative = inhibition: -13.9%
[1]; [5]
  activity, negative = inhibition: 4.58%
3D7
  Potency: inactive
7G8
  Potency: inactive
AA1029
  Potency: inactive
AS120
  Potency: inactive
ATS189
  Potency: inactive
ATS95
  Potency: inactive
C2A
  Potency: inactive
CP185
  Potency: inactive
CP191
  Potency: inactive
CP192
  Potency: inactive
CP194
  Potency: inactive
CP201
  Potency: inactive
CP211
  Potency: inactive
CP215
  Potency: inactive
CP217
  Potency: inactive
CP237
  Potency: inactive
CP238
  Potency: inactive
CP247
  Potency: inactive

## [O-][N+](=Nc1ccccc1)c1ccccc1
[1]; [2]
  activity, negative = inhibition: -5.95%
[1]; [3]
  activity, negative = inhibition: -6.73%
3D7
  Potency: inactive
7G8
  Potency: inactive
AA1029
  Potency: inactive
AS120
  Potency: inactive
ATS189
  Potency: inactive
ATS95
  Potency: inactive
C2A
  Potency: inactive
CP185
  Potency: inactive
CP191
  Potency: inactive
CP192
  Potency: inactive
CP194
  Potency: inactive
CP201
  Potency: inactive
CP211
  Potency: inactive
CP215
  Potency: inactive
CP217
  Potency: inactive
CP237
  Potency: inactive
CP238
  Potency: inactive
CP247
  Potency: inactive

## CCCCO
[1]; [2]
  activity, negative = inhibition: 5.51%
[1]; [3]
  activity, negative = inhibition: 16.3%
3D7
  Potency: inactive
7G8
  Potency: inactive
AA1029
  Potency: inactive
AS120
  Potency: inactive
ATS189
  Potency: inactive
ATS95
  Potency: inactive
C2A
  Potency: inactive
CP185
  Potency: inactive
CP191
  Potency: inactive
CP192
  Potency: inactive
CP194
  Potency: inactive
CP201
  Potency: inactive
CP203
  Potency: inactive
CP211
  Potency: inactive
CP217
  Potency: inactive
CP237
  Potency: inactive
CP238
  Potency: inactive
CP247
  Potency: inactive

## CCCCCCCCCCCCOCCCN
[1]; [2]
  activity, negative = inhibition: -4.13%
[1]; [3]
  activity, negative = inhibition: 8.54%
3D7
  Potency: inactive
7G8
  Potency: inactive
AA1029
  Potency: inactive
AS120
  Potency: inactive
ATS189
  Potency: inactive
ATS95
  Potency: inactive
C2A
  Potency: inactive
CP185
  Potency: inactive
CP191
  Potency: inactive
CP192
  Potency: inactive
CP194
  Potency: inactive
CP201
  Potency: inactive
CP211
  Potency: inactive
CP215
  Potency: inactive
CP217
  Potency: inactive
CP237
  Potency: inactive
CP238
  Potency: inactive
CP247
  Potency: inactive

## Cc1ncc(C[n+]2csc(CCO)c2C)c(N)n1
[1]; [4]
  activity, negative = inhibition: 5.7%
[1]; [5]
  activity, negative = inhibition: 7.59%
3D7
  Potency: inactive
7G8
  Potency: inactive
AA1029
  Potency: inactive
AS120
  Potency: inactive
ATS189
  Potency: inactive
ATS95
  Potency: inactive
C2A
  Potency: inactive
CP185
  Potency: inactive
CP191
  Potency: inactive
CP192
  Potency: inactive
CP194
  Potency: inactive
CP201
  Potency: inactive
CP203
  Potency: inactive
CP211
  Potency: inactive
CP217
  Potency: inactive
CP237
  Potency: inactive
CP238
  Potency: inactive
CP247
  Potency: inactive

## NC(=S)NS(=O)(=O)c1ccc(N)cc1
[1]; [2]
  activity, negative = inhibition: -3.33%
[1]; [3]
  activity, negative = inhibition: -5.51%
3D7
  Potency: inactive
7G8
  Potency: inactive
AA1029
  Potency: inactive
AS120
  Potency: inactive
ATS189
  Potency: inactive
ATS95
  Potency: inactive
C2A
  Potency: inactive
CP185
  Potency: inactive
CP191
  Potency: inactive
CP192
  Potency: inactive
CP194
  Potency: inactive
CP201
  Potency: inactive
CP211
  Potency: inactive
CP215
  Potency: inactive
CP217
  Potency: inactive
CP237
  Potency: inactive
CP238
  Potency: inactive
CP247
  Potency: inactive

## FCOC(C(F)(F)F)C(F)(F)F
[1]; [2]
  activity, negative = inhibition: 11.2%
[1]; [3]
  activity, negative = inhibition: -2.57%
3D7
  Potency: inactive
7G8
  Potency: inactive
AA1029
  Potency: inactive
AS120
  Potency: inactive
ATS189
  Potency: inactive
ATS95
  Potency: inactive
C2A
  Potency: inactive
CP185
  Potency: inactive
CP191
  Potency: inactive
CP192
  Potency: inactive
CP194
  Potency: inactive
CP201
  Potency: inactive
CP211
  Potency: inactive
CP215
  Potency: inactive
CP217
  Potency: inactive
CP237
  Potency: inactive
CP238
  Potency: inactive
CP247
  Potency: inactive

## CNC(=O)C[C@@H](N)C(=O)N[C@@H](C(=O)N[C@@H]1C(=O)N2[C@@H]1SC(C)(C)[C@@H]2C(=O)O)c1ccc(O)cc1
[1]; [2]
  activity, negative = inhibition: 11.3%
[1]; [3]
  activity, negative = inhibition: 15.8%
3D7
  Potency: inactive
7G8
  Potency: inactive
AA1029
  Potency: inactive
AS120
  Potency: inactive
ATS189
  Potency: inactive
ATS95
  Potency: inactive
C2A
  Potency: inactive
CP185
  Potency: inactive
CP191
  Potency: inactive
CP192
  Potency: inactive
CP194
  Potency: inactive
CP201
  Potency: inactive
CP211
  Potency: inactive
CP215
  Potency: inactive
CP217
  Potency: inactive
CP237
  Potency: inactive
CP238
  Potency: inactive
CP247
  Potency: inactive

## CC(C)NCC(O)COc1ccccc1-n1cccc1 (stereo not given)
[1]; [2]
  activity, negative = inhibition: 18.2%
[1]; [3]
  activity, negative = inhibition: -1.41%
3D7
  Potency: inactive
7G8
  Potency: 7.08 µM (active)
AA1029
  Potency: inactive
AS120
  Potency: inactive
ATS189
  Potency: inactive
ATS95
  Potency: inactive
C2A
  Potency: inactive
CP185
  Potency: inactive
CP191
  Potency: inactive
CP192
  Potency: inactive
CP194
  Potency: inactive
CP201
  Potency: inactive
CP203
  Potency: inactive
CP211
  Potency: inactive
CP215
  Potency: inactive
CP217
  Potency: inactive
CP238
  Potency: inactive
CP247
  Potency: inactive

## O=S(=O)(O)CC(S)CS (stereo not given)
[1]; [2]
  activity, negative = inhibition: 14.3%
[1]; [3]
  activity, negative = inhibition: -2.53%
3D7
  Potency: inactive
7G8
  Potency: inactive
AA1029
  Potency: inactive
AS120
  Potency: inactive
ATS189
  Potency: inactive
ATS95
  Potency: inactive
C2A
  Potency: inactive
CP185
  Potency: inactive
CP191
  Potency: inactive
CP192
  Potency: inactive
CP194
  Potency: inactive
CP201
  Potency: inactive
CP211
  Potency: inactive
CP215
  Potency: inactive
CP217
  Potency: inactive
CP237
  Potency: inactive
CP238
  Potency: inactive
CP247
  Potency: inactive

## CCCCC[C@H](O)/C=C/[C@@H]1[C@H]2C/C(=C/CCCC(=O)O)O[C@H]2C[C@H]1O
[1]; [2]
  activity, negative = inhibition: -0.331%
[1]; [3]
  activity, negative = inhibition: 0.715%
3D7
  Potency: inactive
7G8
  Potency: inactive
AA1029
  Potency: inactive
AS120
  Potency: inactive
ATS189
  Potency: inactive
ATS95
  Potency: inactive
C2A
  Potency: inactive
CP185
  Potency: inactive
CP191
  Potency: inactive
CP192
  Potency: inactive
CP194
  Potency: inactive
CP201
  Potency: inactive
CP211
  Potency: inactive
CP215
  Potency: inactive
CP217
  Potency: inactive
CP237
  Potency: inactive
CP238
  Potency: inactive
CP247
  Potency: inactive

## CC(C)c1ncc([N+](=O)[O-])n1C
[1]; [2]
  activity, negative = inhibition: 8.33%
[1]; [3]
  activity, negative = inhibition: 4.53%
3D7
  Potency: inactive
7G8
  Potency: inactive
AA1029
  Potency: inactive
AS120
  Potency: inactive
ATS189
  Potency: inactive
ATS95
  Potency: inactive
C2A
  Potency: inactive
CP185
  Potency: inactive
CP191
  Potency: inactive
CP192
  Potency: inactive
CP194
  Potency: inactive
CP201
  Potency: inactive
CP211
  Potency: inactive
CP215
  Potency: inactive
CP217
  Potency: inactive
CP237
  Potency: inactive
CP238
  Potency: inactive
CP247
  Potency: inactive
